Several values for one entry are separate records, joined by “and”; a condition that tells them apart may be missing. Identical values can stand only once. About 83,000 compounds went through this panel and 20% of them were active in at least one assay; those are over-represented in the sample as a whole.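 Interpretation: 100, growth as untreated; towards 0, rising growth inhibition; 0, no net growth; 0 to -100, cell death. Compounds scoring below 10 were considered active.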 Activity calls are given as the source filed them.
Assays:
Assay in all cases: NCI-60 one-dose screen, 48 h (100 = growth as untreated, 0 = no growth, -100 = all killed)
HCT-15 colon = details: 10 µM
HT29 colon = details: 10 µM
SNB-75 CNS = details: 10 µM
SNB-19 CNS = details: 10 µM
U251 CNS = details: 10 µM unless noted
PC-3 prostate = details: 10 µM
SK-MEL-5 melanoma = details: 10 µM unless noted
UACC-62 melanoma = tested on: UACC-62 melanoma
LOX IMVI melanoma = details: 10 µM unless noted
SK-MEL-28 melanoma = details: 10 µM
SK-MEL-2 melanoma = details: 10 µM
SN12C renal = details: 10 µM
UO-31 renal = details: 10 µM
TK-10 renal = tested on: TK-10 renal
ACHN renal = details: 10 µM
CAKI-1 renal = details: 10 µM
A498 renal = details: 10 µM
CCRF-CEM leukemia = details: 10 µM
MOLT-4 leukemia = details: 10 µM
EKVX NSCLC = details: 10 µM

Measured: growth

Cc1nc(N=C(N)N)nc2ccc3ccccc3c12
active: HT29 colon 1.55% | SNB-75 CNS -10.3% | SNB-19 CNS -11.5% | U251 CNS -17% | PC-3 prostate -19.2% | SK-MEL-5 melanoma 2.88% | UACC-62 melanoma; 10 µM -20.9% | LOX IMVI melanoma 2.45% | SK-MEL-28 melanoma -0.847% | SK-MEL-2 melanoma -19% | SN12C renal -22.6% | UO-31 renal 5.39% | TK-10 renal; 10 µM 3.86% | CCRF-CEM leukemia -25.9% | MOLT-4 leukemia -28.2%
inactive: HCT-15 colon 71.8% | ACHN renal 15.1% | CAKI-1 renal 75.2% | A498 renal 32.9%

C[n+]1c2cc(N)ccc2cc2ccc(N)cc21
inactive: HCT-15 colon 19.6% [middle of 4 runs]
17.7% (inactive) [middle of 4 runs]: CCRF-CEM leukemia
9.49% (active) [middle of 4 runs]: MOLT-4 leukemia
active: HT29 colon 4.57% [middle of 4 runs] | U251 CNS 1.21% [middle of 4 runs] | UACC-62 melanoma; 10 µM -30.5% and -37% and -78.6% | LOX IMVI melanoma 1.35% [middle of 4 runs] | EKVX NSCLC -23.9% and 5.67% and -26.5% | ACHN renal 6.76% [middle of 4 runs] | CAKI-1 renal -22.5% and 9.14%

CC(C)C1=C(O)C2=C(C(=O)C1=O)C1(C)CCCC(C)(C)C1CC2O (centres undefined)
18.6% (inactive) and -89% (active): TK-10 renal; 100 µM
active: UACC-62 melanoma; 100 µM -73.2% and -96.5%

CCCCCCCCCCCCCCCCCCOCC(COP(=O)([O-])OCC[N+](C)(C)C)OC (centres undefined)
inactive: HCT-15 colon 61% | HT29 colon 37.7% | SNB-75 CNS 84.4% | SNB-19 CNS 80.8% | U251 CNS 72.4% | PC-3 prostate 29.5% | SK-MEL-5 melanoma 62.5% | UACC-62 melanoma; 10 µM 73.3% | LOX IMVI melanoma 84.6% | SK-MEL-2 melanoma 101% | EKVX NSCLC 119% | SN12C renal 89.7% | UO-31 renal 94.9% | TK-10 renal; 10 µM 64% | ACHN renal 93.7% | CAKI-1 renal 69% | CCRF-CEM leukemia 63.9% | MOLT-4 leukemia 89.4%

CCN(CC)c1ccc(NC(C(=O)c2ccccc2)c2ccccc2)cc1 (centres undefined)
inactive: HT29 colon 12.4% | SNB-75 CNS 81.7% | SNB-19 CNS 36.6% | PC-3 prostate 83.7% | SK-MEL-5 melanoma 78.8% | UACC-62 melanoma; 10 µM 28.3% | SK-MEL-28 melanoma 16.9% | SK-MEL-2 melanoma 78.4% | TK-10 renal; 10 µM 41% | CAKI-1 renal 17.8% | CCRF-CEM leukemia 10.3% | MOLT-4 leukemia 12.8%
active: HCT-15 colon -16.4% | U251 CNS -17.5% | LOX IMVI melanoma -43.4% | SN12C renal 1.65% | UO-31 renal -24.8% | ACHN renal -34.6%

COC(=O)C1C(O)C(C)C(O)C(C)C=C(C)C2=C3C(=C(C)C(=O)c4c(O)c(c(C)c(OC(C)=O)c43)NC(=O)C(C)=C/C=C\C(C)C(O)C(C)C1O)OCO2 (centres undefined)
inactive: HCT-15 colon 115% | HT29 colon 114% | SNB-75 CNS 90% | SNB-19 CNS 109% | U251 CNS 110% | SK-MEL-5 melanoma 110% | UACC-62 melanoma; 10 µM 103% | LOX IMVI melanoma 102% | SK-MEL-28 melanoma 118% | SK-MEL-2 melanoma 26.5% | EKVX NSCLC 119% | SN12C renal 99.8% | UO-31 renal 89.3% | TK-10 renal; 10 µM 118% | ACHN renal 104% | CAKI-1 renal 133% | A498 renal 123% | CCRF-CEM leukemia 103% | MOLT-4 leukemia 153%

CC(=O)OCC(OC(C)=O)C(OC(C)=O)C(OC(C)=O)C(OC(C)=O)C(/C=N/Nc1ccccc1)=N/Nc1ccccc1 (centres undefined)
inactive: HCT-15 colon 59.5% | HT29 colon 56.1% | SNB-75 CNS 87.4% | SNB-19 CNS 88.9% | U251 CNS 72.5% | PC-3 prostate 55.9% | SK-MEL-5 melanoma 91.9% | LOX IMVI melanoma 36.8% | SK-MEL-28 melanoma 101% | SK-MEL-2 melanoma 84.3% | EKVX NSCLC 60% | SN12C renal 78.7% | UO-31 renal 48.6% | TK-10 renal; 10 µM 91.2% | ACHN renal 56.2% | CAKI-1 renal 72.6% | A498 renal 83.4% | CCRF-CEM leukemia 17.5% | MOLT-4 leukemia 30.6%

CN(C)C(=S)SC(=S)N(C)C
inactive: HCT-15 colon 87.5% and 95.5% | HT29 colon 82.2% and 59.8% | SNB-75 CNS 97.2% and 89.7% | SNB-19 CNS 98.7% and 109% | U251 CNS 96.1% and 97.1% | PC-3 prostate 93.1% and 89.6% | SK-MEL-5 melanoma 92.9% and 99% | UACC-62 melanoma; 10 µM 92.1% and 103% | LOX IMVI melanoma 99.8% and 90.9% | SK-MEL-28 melanoma 105% and 104% | SK-MEL-2 melanoma 107% and 93.2% | SN12C renal 101% and 103% | UO-31 renal 91.2% and 79.1% | TK-10 renal; 10 µM 113% and 112% | ACHN renal 101% and 107% | CAKI-1 renal 104% and 103% | A498 renal 94.7% | CCRF-CEM leukemia 80.6% and 71.3% | MOLT-4 leukemia 92.4% and 85%

CC(C)(C)CC(C)(C)c1ccc(OCCO)cc1
inactive: HCT-15 colon 99.8% | HT29 colon 99.3% | SNB-75 CNS 101% | SNB-19 CNS 106% | U251 CNS 104% | PC-3 prostate 117% | SK-MEL-5 melanoma 119% | UACC-62 melanoma; 10 µM 106% | LOX IMVI melanoma 99.1% | SK-MEL-28 melanoma 141% | EKVX NSCLC 122% | SN12C renal 103% | UO-31 renal 88.2% | TK-10 renal; 10 µM 78.2% | ACHN renal 117% | CAKI-1 renal 115% | A498 renal 115% | CCRF-CEM leukemia 106% | MOLT-4 leukemia 85.4%

CS(=O)(=O)OC1CC(n2ccc(=O)[nH]c2=O)OC1COC(c1ccccc1)(c1ccccc1)c1ccccc1 (centres undefined)
inactive: HCT-15 colon 93.7% | HT29 colon 96.1% | SNB-75 CNS 103% | SNB-19 CNS 99.8% | PC-3 prostate 91.3% | SK-MEL-5 melanoma 101% | UACC-62 melanoma; 10 µM 97.7% | SK-MEL-28 melanoma 104% | SN12C renal 103% | UO-31 renal 81.5% | TK-10 renal; 10 µM 105% | ACHN renal 103% | CAKI-1 renal 103% | A498 renal 107%

O=C1NC(=O)c2cc([N+](=O)[O-])ccc21
inactive: HCT-15 colon 107% | HT29 colon 109% | SNB-19 CNS 109% | U251 CNS 109% | PC-3 prostate 101% | SK-MEL-5 melanoma 104% | UACC-62 melanoma; 10 µM 102% | LOX IMVI melanoma 104% | SK-MEL-28 melanoma 120% | SK-MEL-2 melanoma 107% | EKVX NSCLC 103% | SN12C renal 101% | UO-31 renal 85.5% | TK-10 renal; 10 µM 99.3% | ACHN renal 103% | CAKI-1 renal 86.4% | A498 renal 99.2% | CCRF-CEM leukemia 45.3% | MOLT-4 leukemia 96.9%

CCO/C=C1\SC(=S)N(c2cccc(O)c2)C1=O
inactive: HCT-15 colon 104% | HT29 colon 98.5% | SNB-75 CNS 74.7% | SNB-19 CNS 96.3% | U251 CNS 102% | PC-3 prostate 98% | SK-MEL-5 melanoma 99.4% | UACC-62 melanoma; 10 µM 103% | LOX IMVI melanoma 103% | SK-MEL-28 melanoma 102% | SK-MEL-2 melanoma 87.4% | SN12C renal 98.1% | UO-31 renal 79.5% | TK-10 renal; 10 µM 88.3% | ACHN renal 102% | CAKI-1 renal 98.9% | A498 renal 118% | MOLT-4 leukemia 96.7%

COc1c(O)cc2oc3cc(O)c(CC=C(C)C)c(O)c3c(=O)c2c1CC=C(C)C
inactive: HCT-15 colon 24.1% | HT29 colon 27.6% | SNB-75 CNS 82.7% | SNB-19 CNS 96.4% | U251 CNS 47.9% | PC-3 prostate 41.1% | SK-MEL-5 melanoma 90% | SK-MEL-28 melanoma 87.8% | SK-MEL-2 melanoma 89.8% | EKVX NSCLC 54% | SN12C renal 51.5% | UO-31 renal 49.3% | TK-10 renal; 10 µM 89.1% | ACHN renal 58.8% | CAKI-1 renal 56.2% | A498 renal 97.2% | CCRF-CEM leukemia 47.8% | MOLT-4 leukemia 42.3%
active: LOX IMVI melanoma 0.237%

CN1CCN(CCCN2c3ccccc3Sc3ccc(C(F)(F)F)cc32)CC1
inactive: HCT-15 colon 29.3% | SNB-75 CNS 52.5% | SNB-19 CNS 73.8% | U251 CNS 27.9% | PC-3 prostate 39.8% | SK-MEL-5 melanoma 24.5% | LOX IMVI melanoma 15.3% | SK-MEL-2 melanoma 88.1% | EKVX NSCLC 66.9% | SN12C renal 57% | UO-31 renal 35.1% | TK-10 renal; 10 µM 66% | ACHN renal 46.6% | CAKI-1 renal 34% | A498 renal 70.2% | CCRF-CEM leukemia 50.2% | MOLT-4 leukemia 37.6%
active: HT29 colon 5.41% | SK-MEL-28 melanoma -45.4%

O=C1C=CC(=CC=C2C=CN(CCCCCCCCCCCO)C=C2)C=C1
active: SK-MEL-5 melanoma -54.3%
inactive: HCT-15 colon 89.8% | HT29 colon 22.5% | SNB-75 CNS 53.4% | U251 CNS 25% | PC-3 prostate 17.5% | UACC-62 melanoma; 10 µM 29.6% | LOX IMVI melanoma 18.8% | SK-MEL-28 melanoma 37.6% | SK-MEL-2 melanoma 33.5% | EKVX NSCLC 26.3% | SN12C renal 10.4% | TK-10 renal; 10 µM 58.8% | ACHN renal 90.9% | CAKI-1 renal 90.4% | A498 renal 95.1% | CCRF-CEM leukemia 29.5% | MOLT-4 leukemia 41.9%

CC[N+](CC)=c1ccc2nc3c(cc(N)c4ccccc43)oc-2c1
active: HCT-15 colon -54.6% | HT29 colon 5.58% | SNB-75 CNS -73.4% | SNB-19 CNS -64.3% | U251 CNS -76.1% | PC-3 prostate -48.8% | UACC-62 melanoma; 10 µM -79.9% | LOX IMVI melanoma -58.7% | SK-MEL-28 melanoma -61.8% | SK-MEL-2 melanoma -75.1% | EKVX NSCLC -66.6% | SN12C renal -40.8% | UO-31 renal -56.7% | TK-10 renal; 10 µM -74.2% | ACHN renal -77.6% | CAKI-1 renal -79% | A498 renal -76.4% | MOLT-4 leukemia -44.4%
inactive: CCRF-CEM leukemia 19.8%
